In PubChem BioAssay (NCI) one finds growth data, which are given here for 13 compounds.

Some test systems named below: NCI-H23 lung; NCI-H226 lung; NCI-H322M lung; HOP-62 NSCLC; NCI-H460 lung; HOP-92 NSCLC; NCI-H522 lung; A549/ATCC NSCLC; 786-0 renal; COLO 205 colon.
What all share (assay): NCI-60 one-dose screen, 48 h (100 = growth as untreated, 0 = no growth, -100 = all killed)
Holding throughout (conditions): 10 µM unless noted

The panel holds about 83,000 compounds, 20% with a hit somewhere; the sample as a whole holds those more often.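 Single-concentration screen, 48 h exposure, 96-well plates. Endpoint: percent growth. Below 10 = active.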 Unmarked numbers belong to inactive results. Activity calls are given as the source filed them.

For `COc1cc2c(c(OC)c1OC)C(=O)CC(c1cccc(NC(=O)c3ccc(C#N)cc3)c1)O2` (stereo not given), the growth is 70.6% in the test with NCI-H23 lung; 68.3% in the test with NCI-H226 lung; 91.4% with NCI-H322M lung; 73.6% in the test on HOP-62 NSCLC; 85.6% in the test on NCI-H460 lung; 67.6% with HOP-92 NSCLC. The growth is 46.6% in the test with NCI-H522 lung, 77.4% in the test with A549/ATCC NSCLC, 91.9% in the test with 786-0 renal and 90.6% with COLO 205 colon.

Turning to `COc1ccccc1C(=O)Nc1cccc(NC(=O)c2ccoc2C)c1`, the growth was 47.5% with NCI-H23 lung; 70.7% in the test on NCI-H226 lung; 59.5% in the test with NCI-H322M lung; 49.5% with HOP-62 NSCLC; 13.9% with NCI-H460 lung; 47.2% in the test on HOP-92 NSCLC. In addition, the growth in the test with NCI-H522 lung is 13.9%; in the test with A549/ATCC NSCLC it was 28.2%; with 786-0 renal it was 32.9%; in the test with COLO 205 colon, 39.2%.

As to `Cn1cc(-c2csc(-c3c[nH]c4ccc(F)cc34)n2)c2ccnc(Cl)c21`, the growth with NCI-H23 lung was 64.2%; in the test with NCI-H226 lung, 62.1%; in the test with NCI-H322M lung it was 80.6%; in the test with HOP-62 NSCLC it was 98.2%; in the test with NCI-H460 lung, 36.7%; in the test on HOP-92 NSCLC it was 71.5%. In addition, the growth with NCI-H522 lung is 79.4%; in the test on A549/ATCC NSCLC, 64.3%; in the test on 786-0 renal, 57.6%; with COLO 205 colon, 52.2%.

Turning to `CN1CCN(Cc2ccc(NC(=O)c3cncc(C#Cc4cnc5ccc(Cl)nn45)c3)cc2C(F)(F)F)CC1`, the growth is -29.5% (active) in the test on NCI-H23 lung; -58.3% (active) in the test on NCI-H226 lung; -14.2% (active) with NCI-H322M lung; -15.7% (active) with HOP-62 NSCLC; -47.3% (active) in the test with NCI-H460 lung; -16.3% (active) in the test with HOP-92 NSCLC. The growth is -12.8% (active) in the test with NCI-H522 lung, 4.24% (active) in the test with A549/ATCC NSCLC, -53% (active) with 786-0 renal and -46.1% (active) with COLO 205 colon.

Consider `COc1ccc2c(c1)c(/C(O)=C1\COC(=O)C1=O)cn2Cc1ccc(F)cc1`, for which the growth is 110% in the test on NCI-H23 lung; 90.4% in the test on NCI-H226 lung; 101% in the test on NCI-H322M lung; 112% in the test on HOP-62 NSCLC; 103% in the test with NCI-H460 lung; 72.1% in the test on HOP-92 NSCLC. The growth with NCI-H522 lung is 73.9%; in the test with A549/ATCC NSCLC, 101%; in the test with 786-0 renal it was 96.1%; in the test with COLO 205 colon, 108%.

With `O=C(C1=Cc2cc3ccccc3n2Cc2cnnn21)c1ccc(O)cc1`, the growth in the test with NCI-H23 lung was 75.6%; in the test on NCI-H226 lung, 85.1%; with NCI-H322M lung it was 89.4%; in the test with HOP-62 NSCLC, 55.7%; with NCI-H460 lung, 27.8%; in the test on HOP-92 NSCLC, 84.4%. Further, the growth is 36.7% with NCI-H522 lung, 50.7% with A549/ATCC NSCLC, 81.8% in the test with 786-0 renal and 75.5% in the test on COLO 205 colon.

As to `CCn1c(-c2cc3c([nH]c4ccccc43)c(-c3cccc(O)c3)n2)n[nH]c1=S`, the growth in the test on NCI-H23 lung was 68.4%; in the test with NCI-H226 lung, 75.9%; in the test with NCI-H322M lung, 73.2%; with HOP-62 NSCLC, 18.3%; with NCI-H460 lung, 47.1%; in the test with HOP-92 NSCLC it was 12.7%. Further, the growth in the test with NCI-H522 lung is -10.6% (active); in the test with A549/ATCC NSCLC it was 38%; in the test on 786-0 renal it was 13.5%; in the test with COLO 205 colon, 92.5%.

With `CN(C)c1ccc(/C=C(\C#N)c2cc3ccccc3[nH]2)cc1`, the growth in the test on NCI-H23 lung was 28.4%; in the test on NCI-H226 lung it was 70.8%; in the test on NCI-H322M lung, 38.4%; in the test with HOP-62 NSCLC, 28.7%; in the test with NCI-H460 lung, 13.3%; in the test with HOP-92 NSCLC, 26.4%. In addition, the growth with NCI-H522 lung was -9.55% (active); with A549/ATCC NSCLC, 41.4%; with 786-0 renal it was 32.9%; in the test with COLO 205 colon it was 4% (active).

Take `C/C=C(\C)C(=O)N[C@H]1C(O)C[C@]2(C)C3CC[C@@]4(C)C(CC[C@@H]4C(C)N(C)C)C3CCC2C1O` (stereo not given in full): the growth in the test on NCI-H23 lung is 68.7%; with NCI-H226 lung, 115%; in the test on NCI-H322M lung, 65.2%; with HOP-62 NSCLC it was 86.8%; in the test with NCI-H460 lung, 30.7%; in the test with HOP-92 NSCLC, 46.6%. Also, the growth in the test on NCI-H522 lung was 90.6%; in the test with A549/ATCC NSCLC, 81.6%; in the test with 786-0 renal it was 68.4%; in the test with COLO 205 colon it was 29.4%.

As to `COc1ccc(C2=CC(c3cc(OC)c(OC)c(OC)c3)n3ncnc3N2)cc1` (stereo not given), the growth is 29.1% with NCI-H23 lung; 51.1% in the test on NCI-H226 lung; 43% in the test on NCI-H322M lung; 9.09% (active) with HOP-62 NSCLC; 0.735% (active) in the test with NCI-H460 lung; 27% in the test with HOP-92 NSCLC. Also, the growth in the test on NCI-H522 lung was -13.3% (active); in the test with A549/ATCC NSCLC, 14.3%; with 786-0 renal, 17.9%; in the test on COLO 205 colon, -64.8% (active).

Take `C/C(=N\O)[C@@H]1CC[C@]2(CO)CC[C@]3(C)[C@H](CC[C@@H]4[C@@]5(C)CCCNC(C)(C)[C@@H]5CC[C@]43C)[C@@H]12`: the growth with NCI-H23 lung was 89.6%; with NCI-H226 lung it was 92.6%; in the test with NCI-H322M lung, 94.2%; in the test with HOP-62 NSCLC, 90%; with NCI-H460 lung it was 72.6%; with HOP-92 NSCLC it was 65.6%. In addition, the growth in the test with NCI-H522 lung is 90%; in the test with A549/ATCC NSCLC it was 76.6%; with 786-0 renal, 92.3%; in the test with COLO 205 colon, 81%.

As for `CCc1ccc(CCC(=O)Nc2ncc(Cc3ccccc3)s2)o1`, the growth in the test on NCI-H23 lung is 37.6%; in the test with NCI-H226 lung, 64.3%; in the test with NCI-H322M lung, 54.7%; with HOP-62 NSCLC it was 23%; in the test on NCI-H460 lung it was 7.58% (active); with HOP-92 NSCLC it was 87.8%. Moreover, the growth was -2.33% (active) with NCI-H522 lung, 32% in the test on A549/ATCC NSCLC, 41.6% with 786-0 renal and 12.3% in the test with COLO 205 colon.

For the compound `Cc1[nH]c(C2CC(c3ccc(C(F)(F)F)c(F)c3)=NN2c2ccccc2)c(C)c1C(=O)NCC(F)(F)F` (stereo not given), the growth in the test on NCI-H23 lung was 89%; with NCI-H226 lung, 77.2%; with NCI-H322M lung, 88%; in the test with HOP-62 NSCLC, 91.4%; in the test on NCI-H460 lung, 94.2%; in the test with HOP-92 NSCLC, 113%. Also, the growth in the test with NCI-H522 lung was 89.5%; in the test with A549/ATCC NSCLC it was 84.8%; with 786-0 renal, 90.7%; with COLO 205 colon, 93.7%.
